Assay results from PubChem BioAssay (Tox21).
Several values for one entry are separate records, joined by “and”; a condition that tells them apart may be missing. Identical values can stand only once. Results filed as inconclusive are left out. A structure can be active in one record and inactive in another. Activity calls are given as the source filed them. Unless noted, calls follow the shape of the dose curve; as a rule, active = well fitted curve in the direction sought with a large enough effect in the repeat runs; inconclusive = weak or mixed curves; inactive = no such curve, though single readings can be large; an effect the other way counts as inactive or inconclusive.

Legend:
[1] = target: Thyrotropin receptor (Homo sapiens) (UniProt P16473); experiment: qHTS assay to identify small molecule antagonists of the thyroid stimulating hormone receptor (TSHR) signaling pathway (AID 1259385; calls by dose curve; also: nearly all actives have a fitted effect of over 20% in size; also: potency is read from the fitted curve at half-maximal effect)
How it was run: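 TSHR-HEK293 cells (800/well) plated 18 h, then compounds with Ro20-1724 and TSH at 1.5 ng/mL final, 30 min at room temperature. cAMP quantified by HTRF (cAMP-d2/anti-cAMP-cryptate, 1 h); 15 concentrations in triplicate.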

[2] = qHTS assay to identify small molecule agonists of the estrogen receptor alpha (ER-alpha) signaling pathway in the presence of an antagonist - cell viability counter screen (AID 1259386);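 also: series mostly up to about 92 µM; cells exposed to compounds for 22 h at 37 °C before the viability read; nearly all actives have a fitted effect of over 30% in size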
How it was run: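 Cytotoxicity was measured in parallel with the ERE-luciferase agonist screen, in the same wells. The cells were VM7Luc4E2, which endogenously express ER-alpha, and treatment was with compounds plus 10.0nM ICI-182,780 for 22hr.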

[3] = target: Progesterone receptor (Homo sapiens) (UniProt P06401); experiment: qHTS assay to identify small molecule antagonists of the progesterone receptor (PR) signaling pathway (AID 1346795; active = well fitted inhibition curve with a large enough effect in the signal ratio in the repeat runs, not every such curve was filed as active; the % refers to the signal ratio)
How it was run: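 Beta-lactamase reporter, HEK293T PR-UAS-bla line; 2% charcoal-stripped FBS; 6 hr pre-incubation, 37C/5% CO2. Compound + R5020 1 nM final, 16 hr. LiveBLAzer B/G FRET substrate, 2 hr RT; fluorescence intensity read.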

[4] = qHTS assay to identify small molecule antagonists of the progesterone receptor (PR) signaling pathway - cell viability counter screen (AID 1346798); also: nearly all actives have a fitted effect of over 50% in size; also: potency is read from the fitted curve at half-maximal effect; as to activity change, negative = cytotoxicity: series mostly up to about 92 µM
How it was run: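 Luminescence readout (CellTiter-Glo, 30 min, RT) of viability in PR-UAS-bla HEK293T cells exposed to compound and R5020 agonist for 16 hr at 37C, 5% CO2; run in the same wells as the beta-lactamase reporter read.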

[5] = qHTS assay to identify small molecule agonists of the progesterone receptor (PR) signaling pathway - cell viability counter screen (AID 1346799; calls by dose curve; also: nearly all actives have a fitted effect of over 45% in size)
How it was run: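 HEK293T PR-UAS-bla, 3,000 cells/well, 2% charcoal-stripped FBS; 6 h settle, compound 16 h at 37C/5% CO2; LiveBLAzer 2 h RT, then CellTiter-Glo 30 min RT, luminescence read.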

[6] = qHTS assay to identify small molecule antagonists of the TGF-beta/Smad signaling pathway - cell viability counter screen (AID 1346824); also: nearly all actives have a fitted effect of over 50% in size
How it was run: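 SBE-bla HEK 293T cells, incubated overnight, then compound plus 0.25 ng/mL TGF-beta1 (stock added) for 5 hr at 37 C. Viability was read in the same wells by CellTiter-Glo luminescence after 30 min at room temperature.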

[7] = qHTS assay to identify small molecule agonists of the TGF-beta/Smad signaling pathway - cell viability counter screen (AID 1346829); also: top concentration of the series differs between compounds; nearly all actives have a fitted effect of over 45% in size
How it was run: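 Same-well cytotoxicity: CellTiter-Glo added after the 2 hr room-temperature beta-lactamase substrate step, luminescence measured 30 min later; cells had 5 hr of compound at 37 C.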

[8] = qHTS assay to identify small molecule agonists of the TGF-beta/Smad signaling pathway (AID 1346859; active = well fitted activation curve with a large enough effect in the signal ratio in the repeat runs, not every such curve was filed as active; the % refers to the signal ratio; also: series mostly up to about 77 µM)
How it was run: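 Read-out: fluorescence at 460 and 530 nm (405 nm excitation) after a 2 hr room-temperature incubation with beta-lactamase FRET substrate. SBE-bla HEK 293T cells had been treated with test compounds for 5 hr at 37 C.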

[9] = target: Thyrotropin-releasing hormone receptor (Homo sapiens) (UniProt P34981); experiment: qHTS assay to identify small molecule antagonists of the thyrotropin-releasing hormone receptor (TRHR) signaling pathway (AID 1346877; active = well fitted inhibition curve with a large enough effect in the repeat runs, not every such curve was filed as active; also: series mostly up to about 51 µM)
How it was run: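 Antagonism is measured as suppression of the calcium response to 1 nM TRH in TRHR-HEK293 cells that have been dye-loaded for 2 h at 37 °C after overnight plating. Each compound is tested at 15 concentrations in triplicate.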

[10] = target: Thyrotropin-releasing hormone receptor (Homo sapiens) (UniProt P34981); experiment: qHTS assay to identify small molecule agonists of the thyrotropin-releasing hormone receptor (TRHR) signaling pathway (AID 1346891; calls by dose curve;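 also: HEK293 cells expressing TRHR with calcium dye readout; series mostly up to about 58 µM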)
How it was run: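 HEK293/TRHR cells, 1500 per well, 18 h 37 °C; Ca dye 2 h 37 °C; pin-tool compound addition (agonist mode); kinetic fluorescence 3 min, 1 s reads; 15 concentrations, triplicate.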

[11] = Human pregnane X receptor (PXR) small molecule agonists, qHTS cell viability counter screen (AID 1346977); also: nearly all actives have a fitted effect of over 50% in size; also: potency is read from the fitted curve at half-maximal effect
How it was run: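 Fluorescence read-out (CellTiter-Fluor) of viability in PXR-Luc HepG2 cells, multiplexed with the luciferase agonist read. Compounds in DMSO added after 5hr plating; 24hr total exposure at 37C, 5% CO2.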

[12] = Caspase-3/7 induction in HepG2 cells by small molecules, qHTS assay (AID 1346978); also: nearly all actives have a fitted effect of over 15% in size
How it was run: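 Wild-type HepG2 cells, 2,000/well, settled 5 hr at 37 C and 5% CO2, then compound-treated for 17 hr; caspase-3/7 activity read by luminescent Caspase-Glo 3/7 after 30 min at room temperature.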

[13] = Caspase-3/7 induction in CHO-K1 cells by small molecules, qHTS cell viability counter screen (AID 1346979); also: nearly all actives have a fitted effect of over 35% in size; also: potency is read from the fitted curve at half-maximal effect
How it was run: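 CHO-K1 wt, 1,500 cells/well; 5hr pre-incubation 37C/5% CO2; compound pin transfer (DMSO); 16hr exposure; CellTiter-Fluor added, 1hr, fluorescence read.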

[14] = Caspase-3/7 induction in CHO-K1 cells by small molecules, qHTS assay (AID 1346980); also: nearly all actives have a fitted effect of over 15% in size
How it was run: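 Wild-type CHO-K1 cells exposed to compounds for 17hr at 37 C, 5% CO2. Caspase-3/7 activity then measured by Caspase-Glo 3/7 luminescence after 30min at room temperature.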

[15] = Caspase-3/7 induction in HepG2 cells by small molecules, qHTS cell viability counter screen (AID 1346981); also: nearly all actives have a fitted effect of over 30% in size; also: potency is read from the fitted curve at half-maximal effect; as to activity change, negative = cytotoxicity: series mostly up to about 92 µM
How it was run: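 Cell viability is measured as a cytotoxicity counter screen alongside the Caspase-Glo 3/7 readout in identical wells. Wild-type HepG2 cells are treated with test compounds for 16 hr at 37 C before CellTiter-Fluor addition and a 1-hr incubation.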

[16] = target: Progesterone receptor (Homo sapiens) (UniProt P06401); experiment: qHTS assay to identify small molecule agonists of the progesterone receptor (PR) signaling pathway (AID 1346784; calls by dose curve; also: nearly all actives have a fitted effect of over 30% in size)
How it was run: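 HEK 293T PR-UAS-bla reporter cells, 2% charcoal-stripped FBS; 6 hr settle at 37C/5% CO2, compound (DMSO) 16 hr, LiveBLAzer B/G FRET substrate 2 hr RT, fluorescence intensity read.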

[17] = target: Nuclear receptor subfamily 1 group I member 2 (Homo sapiens) (UniProt O75469); experiment: Human pregnane X receptor (PXR) small molecule agonists, qHTS assay (AID 1346982); also: nearly all actives have a fitted effect of over 35% in size
How it was run: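 Cells: HepG2 stably carrying PXR-Luc. Medium held 5% charcoal-stripped FBS. Compounds in DMSO added after 5 hr plating, incubated 24 hr, then luminescence quantified with ONE-Glo.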

[18] = target: Nuclear receptor subfamily 1 group I member 2 (Rattus norvegicus) (UniProt Q9R1A7); experiment: Rat pregnane X receptor (rPXR) activation by small molecules, qHTS assay (AID 1346983); conditions: rPXR luciferase reporter cells, One-Glo luminescence, 24 h; stronger effect = higher value; also: nearly all actives have a fitted effect of over 20% in size
How it was run: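 Cell-based rPXR activation assay: rPXR cells, 2,000 per well, rested 5hr at 37 C, then exposed to compounds in DMSO for 24 hr at 37 C. Luciferase activity read by One-Glo luminescence after 30 min at room temperature.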

[19] = target: Nuclear receptor subfamily 1 group I member 2 (Homo sapiens) (UniProt O75469); experiment: CYP3A4 induction through human pregnane X receptor (PXR) by small molecules, qHTS assay (AID 1346984); also: nearly all actives have a fitted effect of over 40% in size
How it was run: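 Quantitative HTS in DPX-2 cells, i.e. HepG2 transfected with PXR response element and CYP3A4-promoter luciferase. Compounds in DMSO incubated 24hr at 37C; then P450-Glo CYP3A4 substrate, 3uM final, 3hr; One-Glo luminescence.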

[20] = target: Nuclear receptor subfamily 1 group I member 2 (Homo sapiens) (UniProt O75469); experiment: Human pregnane X receptor (PXR) activation by small molecules, qHTS assay (AID 1346985); also: nearly all actives have a fitted effect of over 40% in size
How it was run: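 DPX-2 cells (HepG2 co-transfected with a PXR response element and a CYP3A4-promoter luciferase construct) were seeded at 2,000 per well, rested 5 hr at 37C, then exposed to DMSO-dissolved compounds for 24 hr. Activation was read as luciferase luminescence.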
% is scaled to controls: 0 for no effect and ±100 for the full control effect.

Sequence of Nuclear receptor subfamily 1 group I member 2 (Homo sapiens) (O75469 whole entry, looked up): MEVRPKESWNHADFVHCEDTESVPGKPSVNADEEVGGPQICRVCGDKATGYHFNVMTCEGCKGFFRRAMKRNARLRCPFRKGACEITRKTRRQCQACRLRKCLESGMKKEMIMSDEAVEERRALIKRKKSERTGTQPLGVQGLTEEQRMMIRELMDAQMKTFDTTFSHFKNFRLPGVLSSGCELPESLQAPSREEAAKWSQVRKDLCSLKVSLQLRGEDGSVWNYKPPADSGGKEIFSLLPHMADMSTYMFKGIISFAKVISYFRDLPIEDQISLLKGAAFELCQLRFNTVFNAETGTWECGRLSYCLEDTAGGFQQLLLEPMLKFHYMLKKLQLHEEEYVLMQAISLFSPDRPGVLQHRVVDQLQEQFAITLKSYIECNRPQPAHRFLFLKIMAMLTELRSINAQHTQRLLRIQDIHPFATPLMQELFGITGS
Sequence of Thyrotropin receptor (Homo sapiens) (P16473 whole entry, looked up): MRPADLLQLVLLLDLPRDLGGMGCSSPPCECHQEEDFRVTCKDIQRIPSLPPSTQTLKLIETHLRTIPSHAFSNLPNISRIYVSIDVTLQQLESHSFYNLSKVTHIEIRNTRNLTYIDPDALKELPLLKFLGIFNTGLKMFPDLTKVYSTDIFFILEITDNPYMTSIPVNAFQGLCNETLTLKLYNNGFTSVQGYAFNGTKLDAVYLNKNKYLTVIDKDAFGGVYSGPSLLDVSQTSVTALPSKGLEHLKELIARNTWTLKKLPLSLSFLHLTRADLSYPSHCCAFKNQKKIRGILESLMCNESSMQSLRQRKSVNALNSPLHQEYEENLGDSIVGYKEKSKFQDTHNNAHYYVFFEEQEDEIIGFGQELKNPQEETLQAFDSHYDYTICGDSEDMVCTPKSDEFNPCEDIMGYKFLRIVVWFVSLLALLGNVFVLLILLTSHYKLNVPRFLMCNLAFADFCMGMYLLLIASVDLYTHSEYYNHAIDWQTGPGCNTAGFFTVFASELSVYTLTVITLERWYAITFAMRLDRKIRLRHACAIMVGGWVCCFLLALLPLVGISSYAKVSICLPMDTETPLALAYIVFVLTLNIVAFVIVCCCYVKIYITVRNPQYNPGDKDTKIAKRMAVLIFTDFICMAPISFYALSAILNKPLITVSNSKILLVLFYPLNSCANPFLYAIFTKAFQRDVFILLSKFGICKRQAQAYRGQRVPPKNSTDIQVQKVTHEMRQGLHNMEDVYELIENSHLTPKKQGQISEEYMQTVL
Sequence of Thyrotropin-releasing hormone receptor (Homo sapiens) (P34981 whole entry, looked up): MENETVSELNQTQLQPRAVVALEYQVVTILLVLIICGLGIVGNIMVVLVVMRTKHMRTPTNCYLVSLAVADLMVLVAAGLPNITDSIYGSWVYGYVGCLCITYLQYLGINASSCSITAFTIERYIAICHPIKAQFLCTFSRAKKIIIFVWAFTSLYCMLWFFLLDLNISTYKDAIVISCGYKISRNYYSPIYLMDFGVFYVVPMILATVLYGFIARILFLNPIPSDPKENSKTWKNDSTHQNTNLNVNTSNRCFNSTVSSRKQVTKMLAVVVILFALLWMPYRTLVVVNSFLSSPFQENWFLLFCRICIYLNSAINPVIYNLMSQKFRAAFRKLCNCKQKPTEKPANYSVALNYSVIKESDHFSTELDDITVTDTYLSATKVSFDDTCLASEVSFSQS
Sequence of Progesterone receptor (Homo sapiens) (P06401 whole entry, looked up): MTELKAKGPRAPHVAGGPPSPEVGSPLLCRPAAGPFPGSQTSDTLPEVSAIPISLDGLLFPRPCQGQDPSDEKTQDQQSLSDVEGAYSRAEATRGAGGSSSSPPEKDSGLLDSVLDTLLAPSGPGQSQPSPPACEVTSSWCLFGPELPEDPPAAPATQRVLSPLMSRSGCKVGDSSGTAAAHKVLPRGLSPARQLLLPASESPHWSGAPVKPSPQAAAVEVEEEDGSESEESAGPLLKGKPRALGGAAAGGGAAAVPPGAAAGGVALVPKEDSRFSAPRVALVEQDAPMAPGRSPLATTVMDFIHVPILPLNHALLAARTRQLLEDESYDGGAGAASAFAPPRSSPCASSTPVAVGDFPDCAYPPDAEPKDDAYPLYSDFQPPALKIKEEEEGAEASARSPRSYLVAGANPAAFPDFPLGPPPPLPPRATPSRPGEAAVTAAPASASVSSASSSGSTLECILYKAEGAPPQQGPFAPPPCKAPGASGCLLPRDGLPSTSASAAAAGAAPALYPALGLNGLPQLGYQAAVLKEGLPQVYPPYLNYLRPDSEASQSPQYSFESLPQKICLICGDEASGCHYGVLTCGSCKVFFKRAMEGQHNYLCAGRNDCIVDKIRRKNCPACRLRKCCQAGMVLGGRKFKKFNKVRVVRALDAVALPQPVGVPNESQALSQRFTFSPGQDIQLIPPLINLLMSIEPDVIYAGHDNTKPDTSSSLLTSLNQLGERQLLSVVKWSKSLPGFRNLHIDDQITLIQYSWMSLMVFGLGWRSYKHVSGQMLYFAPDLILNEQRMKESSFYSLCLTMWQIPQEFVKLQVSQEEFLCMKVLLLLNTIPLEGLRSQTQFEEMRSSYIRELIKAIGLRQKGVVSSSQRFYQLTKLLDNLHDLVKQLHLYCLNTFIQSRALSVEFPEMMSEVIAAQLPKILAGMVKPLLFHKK
Sequence of Nuclear receptor subfamily 1 group I member 2 (Rattus norvegicus) (Q9R1A7 whole entry, looked up): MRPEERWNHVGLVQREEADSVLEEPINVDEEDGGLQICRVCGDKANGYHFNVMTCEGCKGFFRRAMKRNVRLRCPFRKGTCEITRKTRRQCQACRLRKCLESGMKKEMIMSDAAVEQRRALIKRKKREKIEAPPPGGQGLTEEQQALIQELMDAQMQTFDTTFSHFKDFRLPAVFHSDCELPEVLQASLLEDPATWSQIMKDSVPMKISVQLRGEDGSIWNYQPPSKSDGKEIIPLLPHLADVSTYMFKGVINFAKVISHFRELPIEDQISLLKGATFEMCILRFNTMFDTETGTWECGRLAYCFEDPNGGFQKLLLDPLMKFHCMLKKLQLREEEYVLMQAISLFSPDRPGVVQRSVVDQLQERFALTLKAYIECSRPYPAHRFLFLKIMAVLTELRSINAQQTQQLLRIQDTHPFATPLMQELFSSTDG

NCCc1cnc[nH]1
inactive: Potency [1] | Potency [2] | Potency [3] | Potency [4] | Potency [5] | Potency [6] | outcome [7] | outcome [8] | outcome [9] | outcome [10] | Potency [11] | Potency [12] | Potency [13] | outcome [14] | Potency [15]

NC(=O)Nc1ccccc1
inactive: Potency [1] | Potency [2] | Potency [16] | Potency [4] | Potency [5] | outcome [7] | outcome [8] | Potency [11] | Potency [12] | Potency [13] | outcome [14] | Potency [15] | Potency [17]

COC(=O)C1=C(C)NC(C)=C(C(=O)OC)C1c1ccccc1[N+](=O)[O-]
active: Potency [13] 48.6 µM and 26.6 µM
inactive: Potency [1] | Potency [2] | Potency [16] | Potency [4] | Potency [5] | Potency [6] | outcome [7] | outcome [8] | outcome [9] | outcome [10] | Potency [12]
30.7 µM (active) and inactive: Potency [15]
48.6 µM (active) and inactive: Potency [11]

CC(C)OC(=O)c1ccccc1
inactive: Potency [1] | Potency [2] | Potency [16] | Potency [5] | Potency [6] | outcome [7] | outcome [8] | Potency [11] | Potency [12] | Potency [13] | outcome [14] | Potency [15] | Potency [17]

CN1N=C(C(N)=O)CCC1=O
inactive: Potency [1] | Potency [2] | Potency [16] | Potency [4] | Potency [5] | Potency [6] | outcome [7] | outcome [8] | Potency [11] | Potency [12] | Potency [13] | Potency [15] | Potency [17]

NC(=O)c1cn(Cc2c(F)cccc2F)nn1
inactive: Potency [1] | Potency [2] | Potency [16] | Potency [4] | Potency [5] | Potency [6] | outcome [7] | outcome [8] | Potency [11] | Potency [12] | Potency [13] | Potency [15] | Potency [17] | max activation [18] -1.62% | Potency [19] | Potency [20]

CCCCCCCCCCCC
active: Potency [4] 68.6 µM
inactive: Potency [1] | Potency [2] | Potency [16] | Potency [5] | Potency [6] | outcome [7] | outcome [8] | outcome [10] | Potency [11] | Potency [12] | Potency [13] | outcome [14] | Potency [15] | Potency [17]

C=C[Si](OC(=C)C)(OC(=C)C)OC(=C)C
inactive: Potency [1] | Potency [2] | Potency [16] | Potency [5] | Potency [6] | outcome [8] | outcome [9] | outcome [10] | Potency [11] | Potency [12] | Potency [13] | outcome [14] | Potency [15] | Potency [17]

CCCCOCCOCCOCc1cc2c(cc1CCC)OCO2
inactive: Potency [2] | Potency [16] | Potency [4] | Potency [5] | outcome [8] | outcome [9] | outcome [10] | Potency [11] | Potency [12] | Potency [13] | outcome [14] | Potency [15] | max activation [18] -0.229%
active: Potency [1] 23.7 µM

Cc1ccc(=O)n(-c2ccccc2)c1
inactive: Potency [1] | Potency [2] | Potency [16] | Potency [4] | Potency [5] | Potency [6] | outcome [7] | outcome [8] | outcome [9] | outcome [10] | Potency [11] | Potency [12] | Potency [13] | outcome [14] | Potency [15] | Potency [17]

CCCCCCCCCCCCCCCCC
inactive: Potency [1] | Potency [2] | Potency [16] | Potency [4] | Potency [5] | Potency [6] | outcome [7] | outcome [8] | outcome [9] | outcome [10] | Potency [11] | Potency [12] | Potency [13] | Potency [15] | Potency [17]

NS(=O)(=O)c1ccc(C(=O)O)cc1
inactive: Potency [1] | Potency [2] | Potency [16] | Potency [4] | Potency [5] | outcome [7] | outcome [8] | Potency [11] | Potency [12] | Potency [13] | outcome [14] | Potency [15] | Potency [17]

CN1CCCC1
inactive: Potency [1] | Potency [2] | Potency [3] | Potency [4] | Potency [5] | Potency [6] | outcome [7] | outcome [8] | outcome [9] | outcome [10] | Potency [11] | Potency [12] | Potency [13] | outcome [14] | Potency [15] | Potency [17]

CCc1nccnc1CC
inactive: activity change, negative = inhibition [1] 0.0688% [at 19 µM] | activity change, negative = cytotoxicity [2] 1.02% [at 19 µM] | Potency [3] | Potency [4] | activity change, negative = cytotoxicity [5] -10.8% [at 19 µM] | viability change, negative = cytotoxic [6] 4.47% [at 15.8 µM] | activity change, negative = cytotoxicity [7] 3.37% [at 15.8 µM] | activation [8] 1.18% [at 15.8 µM] | activation [10] 0.11% [at 11.8 µM] | activity change, negative = cytotoxicity [11] -1.38% [at 19 µM] | caspase activation [12] 0.2% [at 19 µM] | Potency [13] | caspase-3/7 activation [14] -0.427% [at 19 µM] | activity change, negative = cytotoxicity [15] -4.23% [at 19 µM] | activation [17] -0.742% [at 19 µM]
